In PubChem BioAssay (NCI):
Compounds without any hit were thinned out: in the full panel of roughly 79,000, 15% have a hit. Unmarked numbers belong to inactive results. Active and inactive are the calls of the source. Rule as the data show it: active = growth inhibition above about 70%; inactive = the rest.

What was measured:
[1] = NCI Yeast Anticancer Drug Screen. Data for the rad50 strain (AID 155);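 also: 0% = growth of vehicle-only cultures of the same strain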; settings: S. cerevisiae rad50 strain growth inhibition; at 50.0 µM; hits give high values
How it was run: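 Compounds were tested on a yeast strain with an engineered DNA damage repair alteration; the reported value is growth inhibition normalised to vehicle treatment.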

[2] = NCI Yeast Anticancer Drug Screen. Data for the mec2-1 strain (AID 157); settings: S. cerevisiae mec2-1 strain, at 50.0 µM, hits give high values
How it was run: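 Yeast mec2-1 mutant treated with compound. Readout: growth inhibition vs vehicle controls.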

[3] = NCI Yeast Anticancer Drug Screen. Data for the sgs1 mgt1 strain (AID 161);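 also: 0% = growth of cultures given vehicle only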; settings: S. cerevisiae sgs1 mgt1 strain, at 50.0 µM, hits give high values
How it was run: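 Test agents were incubated with a DNA-repair-mutant yeast strain. Growth was then read and compared against vehicle-treated controls.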

[4] = NCI Yeast Anticancer Drug Screen. Data for the cln2 rad14 strain (AID 165);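 also: 0% = growth equal to vehicle treated cultures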; settings: S. cerevisiae cln2 rad14 strain, at 50.0 µM, hits give high values
How it was run: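 cln2 rad14 yeast strain; compound exposure; growth inhibition read vs vehicle controls.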

[5] = NCI Yeast Anticancer Drug Screen. Data for the bub3 strain (AID 167); settings: S. cerevisiae bub3 mutant strain, at 50.0 µM, hits give high values
How it was run: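 Growth of a checkpoint-deficient yeast mutant is measured after compound exposure. Values represent inhibition relative to vehicle.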

[6] = NCI Yeast Anticancer Drug Screen. Data for the mlh1 rad18 strain (AID 175); settings: S. cerevisiae mlh1 rad18 strain growth inhibition; at 50.0 µM; hits give high values
How it was run: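 Yeast w/ defined DNA-repair lesions; compound exposure; growth vs vehicle controls → % inhibition.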

SMILES	growth inhibition [1] [%]	growth inhibition [2] [%]	growth inhibition [3]	growth inhibition [4] [%]	growth inhibition [5] [%]	growth inhibition [6]
Cc1ncc(CO)c(Nc2ccccc2)n1	1.85	5.8	-0.25%	-25.5	-4.8	8.4%
CC1CCC2C(C(=O)O[C@H]3C4CCO[C@@H](OC5OC(CO)C(O)C(O)C5O)C4[C@@]4(CO)O[C@@H]34)=CO[C@@H](OC3OC(CO)C(O)C(O)C3O)C12 (some centres undefined)	16.4	-9.6	5.9%	22.2	22.6	19.6%
CCOC(=O)CC1(C)OCC(c2ccccc2)O1 (centres undefined)	8.8	-0.55	-3.6%	-15	9.35	-3.1%
O=C1CN(/N=C/c2ccc(-c3cccc(C(F)(F)F)c3)o2)C(=O)N1	36.4	18.4	19.8%	-19.3	16.2	21.1%
Cc1cc2c(C)[nH]nc2c(C(=O)O)c1C	6.85	-5.15	6.35%	11.1	3.2	19.4%
CCC(CC)(CC#N)C1CCCCC1	-0.8	-0.35	-0.6%	-13.8	-3.15	-8.2%
O=C(Cc1ccccc1)NN1C(=O)/C(=C\c2cccc(O)c2)SC1=Nc1ccccc1	-11	-18.9	-6%	5.9	-45.3	-16.9%
COc1ccc(C(=O)C[n+]2cc(Br)cc(Br)c2)cc1	7.9	-12.8	-7%	-3.95	14.1	-8.95%
Cc1cc(C)nc(C)c1	-22.2	-15.1	-14.2%	-11.1	-3.4	23.9%
O=C(N=Nc1c(O)[nH]c2ccc(Br)cc12)c1ccco1	24.2	28.8	43.2%	14.7	43.2	43%
COC(=O)CSc1[nH]c2nc(C)nc(Nc3ccccc3)c2c1C#N	-13.8	-19.2	-9.85%	-6.75	-27.8	16.1%
C1CSCCSCCSCCSC1	-8.05	-24.4	-13.7%	-18.3	31.9	-25.4%
COC(=O)c1ccc(C(=O)OC)nc1	-7.45	-2.1	-0.2%	-36.6	-25.6	-3.55%
CCOC(CN1CCCCC1)OCC	-7.85	-7.6	17.1%	8.7	-1.6	6.65%
Nc1cccc(-c2nc3ncnc(N)c3[nH]2)c1	8.6	-2.15	-5.5%	-46.9	-18.5	-11.2%
Cc1ccc2c(c1O)C(=O)c1ccccc1C2=O	35	13.1	-8.8%	-16.9	29.7	46.5%
CCCNC(C#N)c1ccc(C(C#N)NCCC)cc1 (centres undefined)	-4.6	-10.4	-12.6%	-5.9	-23.8	-7.8%
CC(=N/O)/C(C)=C/c1ccccc1	10.1	7.3	1.4%	8.4	6.25	2.7%
COc1cc2c(cc1OC)CN1CCc3ccccc3CC1C2 (centres undefined)	15.3	-73.3	-16.8%	-5.1	-33.5	-33.7%
COC(=O)OC/C=C\COC(=O)OC	5.8	-4.05	-13.6%	-11.4	4.55	13.6%

SMILES	growth inhibition [1] [%]	growth inhibition [2] [%]	growth inhibition [3]	growth inhibition [4] [%]	growth inhibition [5] [%]	growth inhibition [6]
CC(C)/C(Cl)=N/OC(=O)Nc1ccc(Br)cc1	34.6	47.5	90.5% (active)	24.1	69.3	81.8% (active)
Cc1ncc2c(n1)NC(c1ccc([N+](=O)[O-])cc1)NC2 (centres undefined)	0.45	-2.9	-16.6%	-3.7	14.7	-1.7%
N=c1c2ncn(C3OC(COP(=O)(O)O)C(O)C3O)c2ncn1O (centres undefined)	12.7	0	-6.6%	-18	-9.6	1.15%
CCC1Cc2ccccc2OC1=O (centres undefined)	10.9	-3.6	-1.95%	-7.7	7.9	1.55%
O=C(O)CC(C(=O)O)c1ccccc1[N+](=O)[O-] (centres undefined)	-26.9	-3.8	-24.2%	-32.5	-1.1	-7.8%
CC1CCOC(c2ccc(C(C)C)cc2)O1 (centres undefined)	8.4	-2.4	2.9%	-9.9	9.45	-0.15%
CCCCCCCC/C=C/CCCCCCCC(=O)N(C)CC(=O)O	-18.6	-17	10.8%	-29.1	22.5	-8.05%
Nc1ccc(S(=O)(=O)NO)cc1	-12.1	-3.95	-2.55%	-27.1	-2.2	11.3%
COc1cccc2c1ccc1nonc12	0.05	-4.1	-2.25%	-50	-19.1	2.2%
NC(=O)c1nnn2c1nc(N)c1cc(Cl)ccc12	-28.4	-26.6	-9.55%	-18.4	-27.6	-22.6%
O=C(CCC(=O)C1CCC/C1=N/O)Nc1ccc(Cl)cc1 (centres undefined)	-40.4	-0.4	7.4%	26.1	9.55	21.1%
CC(C)(C)C(=O)OCn1cc2c(=O)[nH]cnc2n1	11.9	8.1	28.6%	-3.75	-8.7	9.15%
C=C(C)C(=O)OCCOCC(CC)CCCC (centres undefined)	11.2	-8.8	-5%	-0.3	-3.35	-1.8%
CC(=O)Nc1ccc(/C=C2\C(=O)Nc3ccccc32)cc1	-15.4	-20.1	-23%	-11.8	-8.5	-5.9%
CCCC(CC)C(=O)NC(N)=O (centres undefined)	-7.2	-5.9	-7.8%	-8.55	-20.2	8.7%
CN(NC(=O)Nc1cccc2ccccc12)c1ccccc1	-4.7	-16.2	14.7%	-63.8	1.65	-6.85%
CCC(Sc1cc(Cl)c(C)cc1S(=O)(=O)Nc1nc(N)nc(N(C)C)n1)C(=O)O (centres undefined)	-16.1	-10.1	6.3%	25.2	-12.3	2%
C=CC12CCCCC1C(NC)Cc1ccc(OC)c(O)c12 (centres undefined)	4.25	-1.65	6.9%	1.8	4.9	-6.9%
CSc1nc(N)c(N=Nc2ccc(S(=O)(=O)Nc3cc(C)nc(C)n3)cc2)c(=O)[nH]1	17.4	15.6	-10.6%	-0.2	2.1	-3.3%
